Test results from PubChem BioAssay (NCATS).
Inconclusive results are not listed. Where a call stands in place of a potency, no number is given. Unmarked numbers belong to inactive results. The source made the active and inactive calls. Unless noted, calls follow the shape of the dose curve; as a rule, active = well fitted cell-killing curve with a large enough effect; inconclusive = small, poorly fitted or top-dose-only effect; inactive = flat fitted curve, though single readings scatter.

Tested on: not listed separately
Assay: Cell Viability - SK-N-SH (AID 435; calls by dose curve;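 also: potency is read from the fitted curve at half-maximal effect; compound exposure lasted 40 h at 37 °C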)
Conditions: SK-N-SH neuroblastoma cell viability qHTS
Outline: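 Human neuroblastoma line, 40 h exposure at 37 °C, ATP quantified via luciferase luminescence; DMSO and 100 uM tamoxifen define 0 and 100% inhibition for AC50 fitting.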

SMILES	Potency
C=Cc1ccccn1	> 92 µM
O=C(O)CNC(=O)c1ccc([N+](=O)[O-])cc1	> 92 µM
CCCCC/C=C/C=C/C=O	> 92 µM
c1ccc2n[nH]nc2c1	> 92 µM
C/C=C1\CC2C=CC1C2 (stereo unspecified)	> 92 µM
CC(=O)OCc1ccco1	> 92 µM
Cc1c(N)cccc1[N+](=O)[O-]	> 92 µM
ClC/C=C/CCl	> 92 µM
CSc1ccc(C=O)cc1	> 92 µM
C=CC(=O)NC(C)C	> 92 µM
C=C(C)C1CC=C(C)C(OC(C)=O)C1 (stereo unspecified)	> 92 µM
C/C=C(/C)C#N	> 92 µM
CC(C)(c1cc(Br)c(OCC(Br)CBr)c(Br)c1)c1cc(Br)c(OCC(Br)CBr)c(Br)c1 (stereo unspecified)	> 92 µM

Molecular target: Mitogen-activated protein kinase 10 (Mus musculus) (UniProt Q61831)
Assay: JNK3 AlphaScreen Assay (AID 530; active = well fitted curve in either direction with a large enough effect, not every such curve was filed as active;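 also: kinase came from lysate of stimulated human HepG2 cells; signal reports phosphorylation of biotinylated GST-cJun 1-79 at Ser73 with 10 µM ATP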)
Conditions: JNK3 lysate, c-Jun phosphorylation; series mostly up to 57.1 µM
Outline: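 Inhibitors reduce antibody binding to phosphorylated biotin-cJun, lowering AlphaScreen luminescence. Lysates from HepG2 cells pre-activated by IL-1beta plus TNF-alpha supplied JNK3; compounds were titrated.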

SMILES	outcome
CCC1CO1 (stereo unspecified)	inactive
FC(F)(F)c1cccc(Cl)c1	inactive
O=Nc1ccc(NO)cc1	inactive
CC(=O)Nc1ccc(C)cc1	inactive
CCNc1ccccc1	inactive
Cc1ccccc1Br	inactive
C=C(C)C(=O)OCC(C)C	inactive
C[C@@H]1CC2(OC[C@]3(C)O[C@H]23)O[C@H]2C[C@@]3(C)[C@@H]4CC[C@H]5C(C)(C)C(O[C@@H]6OC[C@@H](O)[C@H](O)[C@H]6O)CC[C@@]56C[C@@]46CC[C@]3(C)[C@@H]12 (stereo partly specified)	inactive
CCC(O)C(C)(C)C (stereo unspecified)	inactive
CCOC(=O)OCC	inactive
COc1ccccc1[N+](=O)[O-]	inactive
CCCCC(CC)COCC1CO1 (stereo unspecified)	inactive
N#CCc1ccccc1[N+](=O)[O-]	inactive
Cc1cccc(C)c1[N+](=O)[O-]	inactive
Cc1ccc2ccccc2c1[N+](=O)[O-]	inactive
CCCOCC(C)O (stereo unspecified)	inactive
CC(O)COC(C)(C)C (stereo unspecified)	inactive
Fc1ccccc1	inactive
NC(=O)NC(N)=O	inactive
CCOC(=O)C(C)C(C)=O (stereo unspecified)	inactive
O=C(O)c1ccc(Cl)cc1Cl	inactive
O=C(O)c1ccccc1Cl	inactive
CCOCCOCC	inactive
CCCCCCCCN	inactive
CC(C)=CCC/C(C)=C/C=O	inactive
Cc1cc(C(=O)O)ccc1[N+](=O)[O-]	inactive
CN(C)CCCNCCCN	inactive

Tested on: not listed separately
Assay: Cell Viability - N2a (AID 540); also: nearly all actives have a fitted effect of over 45% in size
Conditions: N2a mouse neuroblastoma cell viability; activity change, negative = cytotoxicity: at 92.2 µM (top of the series)
Outline: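 Mouse neuroblastoma N2a cells, 1500/well, exposed to compounds 40 h at 37 °C in complete medium. Viability measured as cellular ATP by CellTiter-Glo luminescence; AC50 from Hill fits of concentration-response.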

SMILES	activity change, negative = cytotoxicity
CCC1CO1 (stereo unspecified)	-4.66%
FC(F)(F)c1cccc(Cl)c1	-8.83%
O=Nc1ccc(NO)cc1	16.3%
CC(=O)Nc1ccc(C)cc1	-10.4%
C=Cc1ccccn1	5.72%
Cc1ccccc1Br	-5.14%
CCCCC/C=C/C=C/C=O	-106% (active)
C=C(C)C(=O)OCC(C)C	1.04%
C[C@@H]1CC2(OC[C@]3(C)O[C@H]23)O[C@H]2C[C@@]3(C)[C@@H]4CC[C@H]5C(C)(C)C(O[C@@H]6OC[C@@H](O)[C@H](O)[C@H]6O)CC[C@@]56C[C@@]46CC[C@]3(C)[C@@H]12 (stereo partly specified)	11%
c1ccc2n[nH]nc2c1	-2.18%
CCC(O)C(C)(C)C (stereo unspecified)	5.57%
CCOC(=O)OCC	-11.2%
CC(=O)OCc1ccco1	-7.42%
COc1ccccc1[N+](=O)[O-]	-25.3%
CCCCC(CC)COCC1CO1 (stereo unspecified)	-13.9%
N#CCc1ccccc1[N+](=O)[O-]	-1.71%

SMILES	activity change, negative = cytotoxicity
Cc1cccc(C)c1[N+](=O)[O-]	-11.3%
Cc1ccc2ccccc2c1[N+](=O)[O-]	-10.2%
CCCOCC(C)O (stereo unspecified)	-5.54%
CSc1ccc(C=O)cc1	0.565%
CC(O)COC(C)(C)C (stereo unspecified)	1.08%
Fc1ccccc1	2.48%
NC(=O)NC(N)=O	-8.97%
CCOC(=O)C(C)C(C)=O (stereo unspecified)	0.646%
C=C(C)C1CC=C(C)C(OC(C)=O)C1 (stereo unspecified)	-2.86%
O=C(O)c1ccccc1Cl	-6.85%
CCOCCOCC	-1.44%
CC(C)=CCC/C(C)=C/C=O	-7.95%
C/C=C(/C)C#N	-3.64%
CC(C)(c1cc(Br)c(OCC(Br)CBr)c(Br)c1)c1cc(Br)c(OCC(Br)CBr)c(Br)c1 (stereo unspecified)	5.75%
Cc1cc(C(=O)O)ccc1[N+](=O)[O-]	4.23%
CN(C)CCCNCCCN	1.31%

Tested on: not listed separately
Assay: Cell Viability - NIH 3T3 (AID 541); also: nearly all actives have a fitted effect of over 25% in size; also: potency is read from the fitted curve at half-maximal effect
Conditions: NIH 3T3 cell viability, qHTS; activity change, negative = cytotoxicity: at 92.2 µM (top of the series)
Outline: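 Mouse NIH 3T3 fibroblasts, 1000 cells/well, rested 5 hr at 37 °C, then exposed to compound for 40 hr at 37 °C in complete medium. Viability read as intracellular ATP by CellTiter-Glo luminescence; AC50 from Hill-equation fits of concentration-response data.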

SMILES	Potency	activity change, negative = cytotoxicity
CCC1CO1 (stereo unspecified)	inactive	–
FC(F)(F)c1cccc(Cl)c1	inactive	–
O=Nc1ccc(NO)cc1	inactive	–
CC(=O)Nc1ccc(C)cc1	inactive	–
C=Cc1ccccn1	inactive	–
CCNc1ccccc1	inactive	–
Cc1ccccc1Br	inactive	–
O=C(O)CNC(=O)c1ccc([N+](=O)[O-])cc1	inactive	–
CCCCC/C=C/C=C/C=O	–	-100% (active)
C=C(C)C(=O)OCC(C)C	inactive	–
C[C@@H]1CC2(OC[C@]3(C)O[C@H]23)O[C@H]2C[C@@]3(C)[C@@H]4CC[C@H]5C(C)(C)C(O[C@@H]6OC[C@@H](O)[C@H](O)[C@H]6O)CC[C@@]56C[C@@]46CC[C@]3(C)[C@@H]12 (stereo partly specified)	inactive	–
c1ccc2n[nH]nc2c1	inactive	–
C/C=C1\CC2C=CC1C2 (stereo unspecified)	inactive	–
CCC(O)C(C)(C)C (stereo unspecified)	inactive	–
CCOC(=O)OCC	inactive	–
COc1ccccc1[N+](=O)[O-]	inactive	–
CCCCC(CC)COCC1CO1 (stereo unspecified)	inactive	–

SMILES	Potency	activity change, negative = cytotoxicity
Cc1c(N)cccc1[N+](=O)[O-]	inactive	–
ClC/C=C/CCl	inactive	–
N#CCc1ccccc1[N+](=O)[O-]	inactive	–
Cc1cccc(C)c1[N+](=O)[O-]	inactive	–
Cc1ccc2ccccc2c1[N+](=O)[O-]	inactive	–
CCCOCC(C)O (stereo unspecified)	inactive	–
CC(O)COC(C)(C)C (stereo unspecified)	inactive	–
NC(=O)NC(N)=O	inactive	–
C=CC(=O)NC(C)C	inactive	–
CCOC(=O)C(C)C(C)=O (stereo unspecified)	inactive	–
O=C(O)c1ccc(Cl)cc1Cl	inactive	–
O=C(O)c1ccccc1Cl	inactive	–
CCOCCOCC	inactive	–
CCCCCCCCN	inactive	–
CC(C)(c1cc(Br)c(OCC(Br)CBr)c(Br)c1)c1cc(Br)c(OCC(Br)CBr)c(Br)c1 (stereo unspecified)	inactive	–
Cc1cc(C(=O)O)ccc1[N+](=O)[O-]	inactive	–
CN(C)CCCNCCCN	12.6 µM (active)	–
